Assay outcomes deposited in PubChem by National Center for Advancing Translational Sciences (NCATS).
HT1080-NT tox: kills 2HG-producing HT-1080-NT fibrosarcoma cells; HT-1080-NT fibrosarcoma viability, CellTiter-Glo ATP luminescence, 48 h; Potency, µM (doses to about 46.1 µM), for the others: at the top dose activity, negative = less viability, usual class: cytotoxic; 1.6% of 360,000 active;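 note: NT is the 2HG producing partner of a matched IDH1 knockdown line; potency is the fitted concentration of half-maximal effect; 0% = DMSO-treated cells and -100% = media-only wells without cells; nearly all actives have a fitted effect of over 55% in size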
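Fibrosarcoma NT cells, 750 per well in 5% FBS RPMI, were exposed to compound for 48 hours. Viability: CellTiter-Glo luminescence.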
IL1B secr inh: inflammasome signaling inhibition, IL-1 beta readout. THP-1 LPS/ATP IL-1B secretion, AlphaLISA, 16 h; stronger effect = lower value. activity change, % at 57.5 µM. AID 743279. 4.7% of 360,000 active; in the data active = activity change below about -50%; inconclusive = mostly about -30% to -49%
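Secreted IL-1B measured by AlphaLISA bead assay after 16 h compound exposure of THP-1 cells; compounds (final up to 57.5 uM) added 1 h before LPS (250 ng/mL) and ATP (1.25 mM) stimulation; lower signal means less secretion.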
HT1080 IDH1KD tx: kills HT-1080 cells with IDH1 knockdown; HT-1080 IDH1 knockdown viability, ATP luminescence, 48 h; 2% of 360,000 active; Potency, µM (top dose mostly 46.1 µM), inactives show at the highest dose activity, negative = toxicity, most hits filed as cytotoxic;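 note: potency is the fitted concentration of half-maximal effect; 0% = DMSO wells and -100% = cell-free medium wells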
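% activity derives from luminescence (CellTiter-Glo), normalised to DMSO and no-cell wells. HT-1080-IDH1KD cells, 750/well, had 48 h compound exposure at 37 °C.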
12-LOX inh: inhibitors of human 12S-lipoxygenase ALOX12; Potency, µM (doses to about 108 µM), for inactives: top-dose activity change, negative = inhibition, usual class: inhibitors; purified 12hLO, xylenol orange hydroperoxide absorbance; 1.1% of 580,000 active; P18054; note: potency is the fitted concentration of half-maximal effect
Target sequence (P18054 whole entry, looked up): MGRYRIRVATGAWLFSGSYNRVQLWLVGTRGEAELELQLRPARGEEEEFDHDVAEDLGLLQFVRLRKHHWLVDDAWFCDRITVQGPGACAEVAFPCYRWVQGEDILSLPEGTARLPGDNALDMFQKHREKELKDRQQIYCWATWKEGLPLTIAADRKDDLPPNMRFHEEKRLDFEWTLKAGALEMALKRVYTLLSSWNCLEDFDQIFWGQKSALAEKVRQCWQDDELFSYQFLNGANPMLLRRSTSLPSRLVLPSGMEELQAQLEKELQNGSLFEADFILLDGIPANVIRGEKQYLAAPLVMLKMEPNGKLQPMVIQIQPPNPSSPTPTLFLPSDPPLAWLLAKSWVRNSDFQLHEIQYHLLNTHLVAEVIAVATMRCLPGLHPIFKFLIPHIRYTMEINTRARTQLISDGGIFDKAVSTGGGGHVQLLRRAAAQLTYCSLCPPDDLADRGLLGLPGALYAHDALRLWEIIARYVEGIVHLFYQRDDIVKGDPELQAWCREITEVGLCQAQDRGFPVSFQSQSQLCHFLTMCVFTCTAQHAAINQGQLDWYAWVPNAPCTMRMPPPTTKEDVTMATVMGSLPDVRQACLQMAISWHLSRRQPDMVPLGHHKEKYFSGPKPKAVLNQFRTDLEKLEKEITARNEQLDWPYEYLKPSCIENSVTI
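Hydroperoxide product was detected by ferrous iron/xylenol orange as the 573 to 405 nm absorbance ratio. Arachidonic acid at 40 uM (final) was turned over for 30 min at room temperature by 150 nM human 12hLO, pH 7.0 Hepes buffer, after 15 min compound preincubation.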
TDP1 cell noCPT: qHTS for Inhibitors of human tyrosyl-DNA phosphodiesterase 1 (TDP1): qHTS in cells in absence of CPT | DT40 Tdp1-/- hTDP1 cells, no CPT, ATP luminescence, 48 h | Potency, µM (top dose mostly 46.2 µM), for inactives: top-dose activity change, negative = growth inhibition, hits mostly inhibitors | 15% of 420,000 active; note: potency is the fitted concentration of half-maximal effect; nearly all actives have a fitted effect of over 55% in size
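Compound effects on proliferation are scored in DT40 Tdp1-/-;hTDP1 cells in the absence of CPT. ATP levels (CellTiter-Glo luminescence) are recorded after a ≥48 hr, 37 °C incubation.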
DT40 TDP1 CPT: DT40-hTDP1 cell growth loss with CPT | Potency, µM (highest dose often 46.2 µM), for the others: at the highest dose activity change, negative = growth inhibition, usual class: inhibitors | 12% of 420,000 active | chicken DT40 Tdp1-/-;hTDP1 cells + 20 nM CPT, ATP luminescence, 48 h; note: potency is the fitted concentration of half-maximal effect; nearly all actives have a fitted effect of over 55% in size
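Chicken DT40 Tdp1-/- cells stably complemented with human TDP1 were seeded at 400 cells/well in medium containing 20 nM camptothecin, exposed to pin-transferred compounds, and grown at 37 °C for at least 48 hr. Viability was read as ATP luminescence.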
The depositor's hits bear a star; ? = inconclusive; / = no result shown; [ ] = remark or other dose. The sample as a whole holds a higher share of hits than the screen did. Unless noted, calls come from the whole dose curve; as a rule, active = well fitted curve in the direction sought with a large enough effect; inconclusive = small, poorly fitted or top-dose-only effect, or another doubt; inactive = no such curve, though single readings can be large; an effect the other way counts as inactive or inconclusive. Unless noted, % is set by controls: 0 for no effect and ±100 for the full control effect.

SMILES	HT1080-NT tox	IL1B secr inh	HT1080 IDH1KD tx	12-LOX inh	TDP1 cell noCPT	DT40 TDP1 CPT
Cc1cc(C)c(NC(=O)C2CCCN(C(=O)c3cnn(-c4ccccc4)c3-n3cccc3)C2)c(C)c1 (stereo not drawn)	/	/	/	0%	?	?
O=C(Cc1ccccc1)Nc1cccc(-c2nnc(-c3ccco3)o2)c1	-2%	-23	-3%	57%	15µM*	?
COc1ccccc1NC(=O)N(C)C[C@@H]1OCc2ccccc2-c2c(n(C)c3ccccc23)C(=O)N([C@H](C)CO)C[C@@H]1C	-12%	-30	11%	-19%	23µM*	21µM*
CCOc1ccc(N(C(=O)c2snc(C(N)=O)c2N)C(C(=O)NCC2CCCO2)c2ccco2)cc1 (stereo not drawn)	-14%	-7	0%	-4%	?	?
CCSc1nc2c(c(=O)[nH]c(=O)n2C)n1Cc1ccc(Cl)cc1	-8%	-4	-10%[9.24 µM]	2%	?	?
C=Cc1ccc(COc2ccc3c(=O)c(Oc4ccccc4OC)coc3c2)cc1	/	/	/	17%	/	/
O=C(NC1CCc2nnc(C3CC3)n2CC1)c1cc(C2CC2)[nH]n1 (stereo not drawn)	/	/	/	44%	/	/
Cn1c(C(=O)N2CCCC2)cc2c(=O)n(C)c3ccccc3c21	14%	-14	1%	427%	-25%	-17%
CCOC(=O)c1c(C)n(S(=O)(=O)c2ccc(C)cc2)c2ccc(NS(=O)(=O)c3ccc(C)cc3)cc12	/	/	/	?	21µM*	18µM*
Cc1c(Cl)cccc1NC(=S)N1CCCN(Cc2ccc(F)cc2)C1	-10%	-88*	?	?	?	?
CC1=C(C(=O)N2CCOCC2)CC(CC(=O)NC2CC2)C(=O)N1Cc1ccc(C(C)(C)C)cc1 (stereo not drawn)	-6%	11	2%	21%	-28%	-26%
Cc1cc(OC(=O)c2ccc(CSc3ccc(Cl)cc3)cc2)ccc1C(C)C	/	/	/	-19%	/	/
CC(=O)N1CC2(Cc3ccccc31)CN(C(=O)c1ccc(Cl)nc1)C2	/	/	/	38%	/	/
O=C1C(Cl)=C(NCCN2CCOCC2)C(=O)c2ccccc21	?	-96*	18µM*	?	16µM*	?
COc1cc(C(=O)OCC(=O)c2cc(C)n(C)c2C)cc(OC)c1OC	?	33	?	0%	16µM*	26µM*
NC(=O)CC(NC(=O)c1ccccc1)c1ccc(N2CCN(c3ccc(F)cc3)CC2)c([N+](=O)[O-])c1 (stereo not drawn)	5%	-12	-6%	?	8.2µM*	18µM*
O=S(=O)(NCCc1ccc(Cl)cc1)c1ccc(N2CCCCS2(=O)=O)cc1	/	/	/	?	23µM*	18µM*
COC(=O)C1=C(C)N(C)C(=O)N(C)C1c1ccccc1F (stereo not drawn)	/	/	/	-11%	/	/
COCCN1CCOC2(CCN([S+](=O)([O-])c3ccccc3C)CC2)C1=O	/	/	/	-10%[176 µM]	/	/
CCCN(CCC)C(=O)c1ccc(CN2C(=O)NC3(CCS(=O)(=O)CC3)C2=O)cc1	/	/	/	24%	/	/
Cc1ccc(NC(=O)Cn2c3ncccc3c(=O)n2-c2ccc(C)c(C)c2)cc1	/	/	/	-14%	/	/
CN1CCN(C(=O)Cn2ncc3c4ccccc4n(Cc4ccc(Cl)cc4)c3c2=O)CC1	/	/	/	9%	10µM*	23µM*
CCOC(=O)c1c(C)nc2sc3c(c2c1-c1ccc(OC)cc1)NC(c1ccccc1)NC3=O (stereo not drawn)	-17%	81	-2%	11%	18µM*	?
CC(=O)c1cccc(NC(=O)c2cccc3c(-c4cnn(C)c4)coc23)c1	10%	-81*	18%	1%	21µM*	13µM*
O=C(CSc1nc2ccc(Cl)cc2[nH]1)NC1CCCc2ccccc21 (stereo not drawn)	-21%	?	?	-24%	21µM*	?
SMILES	HT1080-NT tox	IL1B secr inh	HT1080 IDH1KD tx	12-LOX inh	TDP1 cell noCPT	DT40 TDP1 CPT
Cc1nnc(-c2cccc(C(F)(F)F)c2)nc1N1CCOCC1	-20%	-3	-9%	-19%	15µM*	5%
COc1ccc(N=Cc2c(O)c3ccccc3n2C(C)=O)cc1	7%	0	-15%	-10%	21µM*	?
Cc1ccc2nc(NCc3ccccc3)[nH]c2c1	5.8µM*	-73*	3.7µM*	-1%	4.6µM*	4.1µM*
CN1CCN(c2ncc3nc(-c4ccc(Cl)cc4)c(=O)n(Cc4ccc(F)cc4)c3n2)CC1	/	/	/	?	?	10%
CCOc1ccc(-c2cc3c(=O)n(CCNC(=O)c4ccccc4OC)ccn3n2)cc1	/	/	/	0%	/	/
Cc1ccc(-c2csc(N3CCN(CCCn4c(C(F)(F)F)nc5ccccc54)CC3)n2)cc1	?	29	-8%	9%	15µM*	21µM*
Cc1ccc(CNC(=O)Cn2c(=O)c(-c3noc(C)n3)c3n(c2=O)CCCCC3)cc1	/	/	/	30%	/	/
COc1ccc(C2=C(Nc3ccc(Br)c(C)c3)c3ccccc3C2=O)cc1	/	/	/	-22%	12µM*	7.3µM*
CCOc1ccc(-n2ccn3c(SC(CC)C(=O)Nc4cc(C)ccc4C)nnc3c2=O)cc1 (stereo not drawn)	/	/	/	-14%	/	/
CCCOC(=O)c1ccc(Oc2c(-c3ccc(OCC)cc3O)n[nH]c2C)cc1	?	-102*	?	?	18µM*	16µM*
COc1ccc(CN2[C@@H](CC(C)=O)c3ccc(/C=C/C(C)=O)cc3S2(=O)=O)cc1	?	-102*	?	0%	9.2µM*	7.3µM*
COc1ccc(C(C(=O)NC(C)(C)C)N(C(=O)CCC(=O)Nc2cc(C)on2)c2cccc(F)c2)cc1 (stereo not drawn)	-12%	-9	-4%	11%	?	0%
COc1ccc(OCC(=O)N(Cc2cccs2)c2ccc(OC)cc2)cc1	/	/	/	0%	23µM*	16µM*
CCCC(=O)NNC(=S)NC(C)C	/	/	/	7%	/	/
COc1cccc(O)c1CN1CCC(C(=O)Nc2ccc(Oc3cccnc3)cc2)CC1	-15%	5	-29%	13%	13µM*	21µM*
C=C1C(=O)O[C@H]2C[C@H]1[C@@H](OC(C)=O)C/C(C)=C/CC/C(C)=C\CC[C@]2(C)O	13µM*	-113*	16µM*	17%	2.9µM*	2.6µM*
COc1cc(OC(F)(F)F)ccc1C(=O)N1CCC2CC(=O)NCCC2C1 (stereo not drawn)	/	/	/	-16%[6.33 µM]	/	/
N#C/C(=C/c1ccccc1)c1nc2ccccc2[nH]1	/	/	/	0%	/	/
COc1cccc(CNC(=O)Cn2c(=O)oc3cc(S(=O)(=O)N4CCC(C)CC4)ccc32)c1	/	/	/	-35%	5.2µM*	7.3µM*
O=C1/C(=C/c2ccco2)CCC1C1CCCC1 (stereo not drawn)	?	-4	12%	-16%	-4%	-12%
